# EP2 mod: EP2 receptor modulators, cAMP readout, primary screen, cell-based, HTRF cAMP, PGE2 stimulation; Prostaglandin E2 receptor EP2 subtype (Homo sapiens), P43116; EP2-expressing cells, cAMP HTRF FRET, PGE2 co-stimulation; induction, % at 25 µM; 0.83% of 260,000 active; AID 940, 2007;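 active means compounds whose cAMP rise, as percent of the full-agonist control response, exceeds 60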;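 further: rat C6 glioma line stably carrying human EP2 under a CMV promoter; the protocol text gives 20 µM as final concentration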
# Target sequence (P43116 whole entry, looked up): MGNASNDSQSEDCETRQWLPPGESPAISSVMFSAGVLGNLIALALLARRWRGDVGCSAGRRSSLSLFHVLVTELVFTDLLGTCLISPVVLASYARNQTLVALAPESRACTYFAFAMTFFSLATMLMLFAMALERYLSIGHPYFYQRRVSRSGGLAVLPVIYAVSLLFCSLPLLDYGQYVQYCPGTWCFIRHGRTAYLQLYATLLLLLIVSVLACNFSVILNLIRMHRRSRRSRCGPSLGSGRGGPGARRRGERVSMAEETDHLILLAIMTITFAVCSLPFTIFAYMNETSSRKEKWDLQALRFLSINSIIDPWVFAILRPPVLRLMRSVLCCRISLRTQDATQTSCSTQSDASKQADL
# HMGR II inh: inhibitors of E. faecalis class II HMGR, primary screen, biochemical, Enterococcus faecalis | purified E. faecalis HMGR, NADPH absorbance 340 nm kinetic | 0.41% of 190,000 active | inhibition, % at 10 µM | HMG-CoA reductase (Enterococcus faecalis, mvaE) | AID 1066, 2008;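 active means inhibition above a set limit, the median over all tested compounds plus 3 SD, cut at about 9.5% in these data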;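 further: enzyme runs in reverse so mevalonate oxidation gives rising NADPH absorbance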
# Furin inh: human furin inhibitors, primary screen, biochemical, fluorescence intensity | purified furin, fluorogenic substrate cleavage | inhibition, % at 20 µM or 30 µM | 0.061% of 220,000 active; in the data active means inhibition above about 25%
# PGE2 EP2 inh: human EP2 receptor antagonists, primary screen, TR-FRET cAMP, C6 glioma cells | Prostaglandin E2 receptor EP2 subtype (Homo sapiens), P43116 | C6 glioma cells expressing human EP2; cells stimulated with saturating PGE2 | inhibition, % at 25 µM | 0.52% of 260,000 active | AID 1422, 2008;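 active means percent inhibition above 40 after rounding to a whole number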;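 further: rat C6 glioma host cells with rolipram phosphodiesterase inhibitor present; the protocol text gives 20 µM as final concentration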
# m-calpain inh: inhibitors of pig calpain II, primary screen, biochemical, fluorogenic peptide substrate, 1536-well. purified calpain II, 30 min. inhibition, % at 16 µM. 0.37% of 220,000 active. AID 1236, 2008;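 active means inhibition above about 50%, limit read from the data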
# EP2 cAMP induct: cAMP induction in EP2, EP4, beta2-AR and parental cells, confirmation, counter-screen for EP2 modulator project, cell-based, five parallel assays, C6 glioma, HEK293; 47% of 1,300 active; calls only at 20 µM (by protocol); shares compounds with EP2 mod; cAMP HTRF induction; plus low (about EC15) PGE2 agonist;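 active means cAMP induction above 50% in the main assay while under 30% in all four parallel counter assays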;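 further: rat C6 glioma cells stably expressing human EP2 receptor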
# A number is an active result; i = inactive; nt = no result shown; + = active, no number. An excerpt weighted towards active compounds, which were near 1.9% of everything screened.
SMILES,EP2 mod,HMGR II inh,Furin inh,PGE2 EP2 inh,m-calpain inh,EP2 cAMP induct
COc1ccc(-c2nn3c(-c4ccccc4)nnc3s2)cc1,81,i,i,i,i,+
CCOC(=O)c1sc(NC(=O)CN2CCCC2)c(C(=O)OCC)c1C,i,i,i,nt,i,nt
COc1ccc(-c2nc3c(c(=O)[nH]c(=O)n3Cc3ccccc3)n2Cc2ccccc2)cc1,74.3,i,i,i,i,+
COc1cccc(/C=N/NC(=O)CSc2ccccc2C)c1O,i,i,i,i,i,nt
COc1ccc(N(CC(=O)N/N=C/c2ccc(OC3CSC3)cc2)S(=O)(=O)c2ccccc2)cc1,i,i,i,i,i,nt
CC(=O)N(Cc1cccs1)Cc1cc2ccc(C)c(C)c2nc1Cl,76.5,i,i,i,i,i
Cc1ccc(-n2c(SCC(N)=O)nc3c(c2=O)C2(CCCC2)Cc2ccccc2-3)cc1,71,i,i,i,i,i
O=C1CCCC2=C1C(c1ccc(Cl)cc1)C1=C(CCCC1=O)N2,i,nt,nt,i,nt,nt
COc1ccccc1NC(=O)c1c(C)oc2c1CCCC2,78.7,i,i,i,i,i
CC(=O)N(Cc1cccs1)Cc1cc2cc(C)cc(C)c2[nH]c1=O,i,nt,nt,i,nt,nt
O=C(COc1ccccc1)NN1C(=O)CSC1=S,i,i,i,i,i,nt
C[n+]1c(/C=C/c2ccc3c(c2)OCO3)ccc2ccccc21,i,i,i,i,i,nt
O=C1OC(c2cccs2)=N/C1=C\c1ccc(-c2ccccc2Cl)o1,i,i,i,i,i,nt
CCCc1cc(-c2nc(N)ncc2-c2ccc3c(c2)OCCCO3)c(O)cc1OC,87.8,i,i,i,i,+
CC(C)OC(=O)CSc1nc(Cc2ccccc2)nc2ccccc12,74,i,i,i,i,+
O=[N+]([O-])c1ccccc1NCCNS(=O)(=O)c1ccc(Cl)cc1,i,i,i,i,i,nt
COCCCNc1nc(-c2ccncc2)nc2ccccc12,i,i,i,i,i,nt
CC(C)C(=O)N1CCN(c2ccccc2NC(=O)c2ccc(C#N)cc2F)CC1,i,i,i,i,i,nt
CCCCc1n[nH]c(=S)n1Cc1ccc(Cl)cc1,i,i,i,i,i,i
COc1ccc2cc(CN(Cc3ccco3)C(c3nnnn3C3CCCCC3)C(C)C)c(=O)[nH]c2c1 (stereo not drawn),65.7,i,i,i,i,+
CCOc1cccc(CNc2ccc(O)cc2)c1OCc1ccccc1Cl,84,i,i,i,i,+
O=c1c2c(n3nnnc3n1-c1ccccc1)-c1ccccc1CC21CCCC1,73,i,i,i,i,+
CC(C)(C)C1CCC(=NNc2ccc(S(N)(=O)=O)cc2[N+](=O)[O-])CC1 (stereo not drawn),68,i,i,i,i,+
OC(COc1ccccc1)Cn1c2ccccc2c2ccccc21 (stereo not drawn),70.5,i,i,i,i,+
O=C(NCCNC1CCC(c2ccccc2)CC1)c1ccco1 (stereo not drawn),i,nt,nt,i,nt,nt
SMILES,EP2 mod,HMGR II inh,Furin inh,PGE2 EP2 inh,m-calpain inh,EP2 cAMP induct
CCOC(=O)c1c(NC(=O)CN(CC)CC)sc2c1CCN(C(=O)OCC)C2,71.6,i,i,i,i,+
C=CCn1c(=S)[nH]c2scc(-c3ccc(C)o3)c2c1=O,i,i,i,i,i,nt
O=C(O)C(Cc1ccccc1)N1C(=O)CCC1=O (stereo not drawn),i,i,i,i,i,nt
CC(C)c1ccc(OCC(=O)NC(=S)Nc2ccc3c4c(cccc24)CC3)cc1,66.0,i,i,i,i,i
Cc1ccc2cc(C)c3nnc(SCC(=O)O)n3c2c1,i,nt,nt,i,nt,nt
CCOC(=O)C1CCN(c2c(C(=O)c3ccccc3)cnc3ccc(CC)cc23)CC1,76.7,i,i,i,i,i
CCC(=O)Oc1ccc2c(C)cc(=O)oc2c1C(=O)c1ccccc1,69,i,i,i,i,i
O=C(Nc1cc(C(F)(F)F)ccc1-n1cncn1)c1ccc(-c2ccccc2)cc1,66,i,i,i,i,+
CSc1nc2nccc(-c3ccc(-c4ccccc4)cc3)n2n1,70.1,i,i,i,i,i
